# Laboratory results reported in the supplement of paper PMC4466140.
# B1: unnamed (peptide)
# chain: NLPKRKPPKLQGPFS
# B2: unnamed (peptide)
# chain: YVRRRPRVRLEPLLS
# Molecular target: AgAbp1
# Assay: SPOT peptide array binding signal intensity (averaged, normalized) (arbitrary units (background-subtracted, floor 0; scale differs between SH3 domains)); higher = stronger binding of the SH3 domain to the peptide
# Method in brief: (§1)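 To measure binding, SH3 domains from four yeast species were fused to GST, expressed in E. coli BL21(DE3) and purified on glutathione Sepharose. Each domain was incubated at 10 μg/ml overnight at 4°C on cellulose membranes with synthetic 15-mer peptides whose cysteines were replaced by serines. Anti-GST antibody, an HRP anti-mouse secondary and luminol were used for detection, and images were quantified with Genespotter. Reported binding signal is normalized, background-subtracted spot intensity averaged over replicates, in arbitrary units that differ between domains.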
row,Binder,SPOT peptide array binding signal intensity
1,B1,117
2,B2,116

# Molecular target: AgBbc1
# Assay: as above
# Method in brief: as §1
row,Binder,SPOT peptide array binding signal intensity
1,B1,7.75
2,B2,30.5

# Molecular target: AgBem1-D1
# Assay: as above
# Method in brief: as §1
row,Binder,SPOT peptide array binding signal intensity
1,B1,244
2,B2,62.5

# Molecular target: AgBzz1-D1
# Assay: as above
# Method in brief: as §1
row,Binder,SPOT peptide array binding signal intensity
1,B1,148
2,B2,152

# Molecular target: AgBzz1-D2
# Assay: as above
# Method in brief: as §1
row,Binder,SPOT peptide array binding signal intensity
1,B1,77.5
2,B2,91.5

# Molecular target: AgCyk3
# Assay: as above
# Method in brief: as §1
row,Binder,SPOT peptide array binding signal intensity
1,B1,2.5
2,B2,6.5

# Molecular target: AgFus1
# Assay: as above
# Method in brief: as §1
row,Binder,SPOT peptide array binding signal intensity
1,B1,64
2,B2,928

# Molecular target: AgHof1
# Assay: as above
# Method in brief: as §1
row,Binder,SPOT peptide array binding signal intensity
1,B1,37.5
2,B2,35

# Molecular target: AgHse1
# Assay: as above
# Method in brief: as §1
row,Binder,SPOT peptide array binding signal intensity
1,B1,1020
2,B2,936

# Molecular target: AgLsb1
# Assay: as above
# Method in brief: as §1
row,Binder,SPOT peptide array binding signal intensity
1,B1,≤ 0
2,B2,17.2

# Molecular target: AgLsb4
# Assay: as above
# Method in brief: as §1
row,Binder,SPOT peptide array binding signal intensity
1,B1,56
2,B2,138

# Molecular target: AgMyo5
# Assay: as above
# Method in brief: as §1
row,Binder,SPOT peptide array binding signal intensity
1,B1,4.75
2,B2,6

# Molecular target: AgNbp2
# Assay: as above
# Method in brief: as §1
row,Binder,SPOT peptide array binding signal intensity
1,B1,247
2,B2,424

# Molecular target: AgRvs167
# Assay: as above
# Method in brief: as §1
row,Binder,SPOT peptide array binding signal intensity
1,B1,2.67
2,B2,14.1

# Molecular target: AgSho1
# Assay: as above
# Method in brief: as §1
row,Binder,SPOT peptide array binding signal intensity
1,B1,12
2,B2,263

# Molecular target: AgSla1-D1-D2
# Assay: as above
# Method in brief: as §1
row,Binder,SPOT peptide array binding signal intensity
1,B1,258
2,B2,258

# Molecular target: AgSla1-D3
# Assay: as above
# Method in brief: as §1
row,Binder,SPOT peptide array binding signal intensity
1,B1,2
2,B2,15.8

# Molecular target: CaAbp1-D1
# Assay: as above
# Method in brief: as §1
row,Binder,SPOT peptide array binding signal intensity
1,B1,1870
2,B2,603

# Molecular target: CaAbp1-D2
# Assay: as above
# Method in brief: as §1
row,Binder,SPOT peptide array binding signal intensity
1,B1,1400
2,B2,652

# Molecular target: CaBbc1
# Assay: as above
# Method in brief: as §1
row,Binder,SPOT peptide array binding signal intensity
1,B1,51
2,B2,150

# Molecular target: CaBem1-D1
# Assay: as above
# Method in brief: as §1
row,Binder,SPOT peptide array binding signal intensity
1,B1,13
2,B2,81.5

# Molecular target: CaBzz1-D1
# Assay: as above
# Method in brief: as §1
row,Binder,SPOT peptide array binding signal intensity
1,B1,157
2,B2,184

# Molecular target: CaBzz1-D2
# Assay: as above
# Method in brief: as §1
row,Binder,SPOT peptide array binding signal intensity
1,B1,162
2,B2,108

# Molecular target: CaCyk3
# Assay: as above
# Method in brief: as §1
row,Binder,SPOT peptide array binding signal intensity
1,B1,102
2,B2,45.5

# Molecular target: CaFus1
# Assay: as above
# Method in brief: as §1
row,Binder,SPOT peptide array binding signal intensity
1,B1,186
2,B2,589

# Molecular target: CaHof1
# Assay: as above
# Method in brief: as §1
row,Binder,SPOT peptide array binding signal intensity
1,B1,0.5
2,B2,0.75

# Molecular target: CaHse1
# Assay: as above
# Method in brief: as §1
row,Binder,SPOT peptide array binding signal intensity
1,B1,119
2,B2,107

# Molecular target: CaLsb1
# Assay: as above
# Method in brief: as §1
row,Binder,SPOT peptide array binding signal intensity
1,B1,≤ 0
2,B2,0.75

# Molecular target: CaLsb4
# Assay: as above
# Method in brief: as §1
row,Binder,SPOT peptide array binding signal intensity
1,B1,127
2,B2,164

# Molecular target: CaMyo5
# Assay: as above
# Method in brief: as §1
row,Binder,SPOT peptide array binding signal intensity
1,B1,≤ 0
2,B2,8.25

# Molecular target: CaNbp2
# Assay: as above
# Method in brief: as §1
row,Binder,SPOT peptide array binding signal intensity
1,B1,2240

# Molecular target: CaRvs167
# Assay: as above
# Method in brief: as §1
row,Binder,SPOT peptide array binding signal intensity
1,B1,1.67

# Molecular target: CaRvs167-3
# Assay: as above
# Method in brief: as §1
row,Binder,SPOT peptide array binding signal intensity
1,B1,34.2

# Molecular target: CaSho1
# Assay: as above
# Method in brief: as §1
row,Binder,SPOT peptide array binding signal intensity
1,B1,300

# Molecular target: CaSla1-D1-D2
# Assay: as above
# Method in brief: as §1
row,Binder,SPOT peptide array binding signal intensity
1,B1,48

# Molecular target: CaSla1-D3
# Assay: as above
# Method in brief: as §1
row,Binder,SPOT peptide array binding signal intensity
1,B1,0.5

# Molecular target: ScAbp1
# Assay: as above
# Method in brief: as §1
row,Binder,SPOT peptide array binding signal intensity
1,B1,179

# Molecular target: ScBbc1
# Assay: as above
# Method in brief: as §1
row,Binder,SPOT peptide array binding signal intensity
1,B1,6.25

# Molecular target: ScBem1-D1
# Assay: as above
# Method in brief: as §1
row,Binder,SPOT peptide array binding signal intensity
1,B1,16

# Molecular target: ScBzz1-D1
# Assay: as above
# Method in brief: as §1
row,Binder,SPOT peptide array binding signal intensity
1,B1,39.5

# Molecular target: ScBzz1-D2
# Assay: as above
# Method in brief: as §1
row,Binder,SPOT peptide array binding signal intensity
1,B1,4

# Molecular target: ScCyk3
# Assay: as above
# Method in brief: as §1
row,Binder,SPOT peptide array binding signal intensity
1,B1,113

# Molecular target: ScFus1
# Assay: as above
# Method in brief: as §1
row,Binder,SPOT peptide array binding signal intensity
1,B1,162

# Molecular target: ScHof1
# Assay: as above
# Method in brief: as §1
row,Binder,SPOT peptide array binding signal intensity
1,B1,1.25

# Molecular target: ScHse1
# Assay: as above
# Method in brief: as §1
row,Binder,SPOT peptide array binding signal intensity
1,B1,1280

# Molecular target: ScLsb1
# Assay: as above
# Method in brief: as §1
row,Binder,SPOT peptide array binding signal intensity
1,B1,0.5

# Molecular target: ScLsb2
# Assay: as above
# Method in brief: as §1
row,Binder,SPOT peptide array binding signal intensity
1,B1,3.5

# Molecular target: ScLsb3
# Assay: as above
# Method in brief: as §1
row,Binder,SPOT peptide array binding signal intensity
1,B1,328

# Molecular target: ScLsb4
# Assay: as above
# Method in brief: as §1
row,Binder,SPOT peptide array binding signal intensity
1,B1,21.5

# Molecular target: ScMyo3
# Assay: as above
# Method in brief: as §1
row,Binder,SPOT peptide array binding signal intensity
1,B1,63.2

# Molecular target: ScMyo5
# Assay: as above
# Method in brief: as §1
row,Binder,SPOT peptide array binding signal intensity
1,B1,29.5

# Molecular target: ScNbp2
# Assay: as above
# Method in brief: as §1
row,Binder,SPOT peptide array binding signal intensity
1,B1,475

# Molecular target: ScPex13
# Assay: as above
# Method in brief: as §1
row,Binder,SPOT peptide array binding signal intensity
1,B1,2

# Molecular target: ScRvs167
# Assay: as above
# Method in brief: as §1
row,Binder,SPOT peptide array binding signal intensity
1,B1,23

# Molecular target: ScSho1
# Assay: as above
# Method in brief: as §1
row,Binder,SPOT peptide array binding signal intensity
1,B1,408

# Molecular target: ScSla1-D1-D2
# Assay: as above
# Method in brief: as §1
row,Binder,SPOT peptide array binding signal intensity
1,B1,164

# Molecular target: ScSla1-D3
# Assay: as above
# Method in brief: as §1
row,Binder,SPOT peptide array binding signal intensity
1,B1,12.5

# Molecular target: SpAbp1-D1
# Assay: as above
# Method in brief: as §1
row,Binder,SPOT peptide array binding signal intensity
1,B1,498

# Molecular target: SpBbc1
# Assay: as above
# Method in brief: as §1
row,Binder,SPOT peptide array binding signal intensity
1,B1,1.5

# Molecular target: SpBzz1-D1
# Assay: as above
# Method in brief: as §1
row,Binder,SPOT peptide array binding signal intensity
1,B1,382

# Molecular target: SpBzz1-D2
# Assay: as above
# Method in brief: as §1
row,Binder,SPOT peptide array binding signal intensity
1,B1,0.5

# Molecular target: SpCyk3
# Assay: as above
# Method in brief: as §1
row,Binder,SPOT peptide array binding signal intensity
1,B1,1

# Molecular target: SpHof1
# Assay: as above
# Method in brief: as §1
row,Binder,SPOT peptide array binding signal intensity
1,B1,117

# Molecular target: SpHof1-2
# Assay: as above
# Method in brief: as §1
row,Binder,SPOT peptide array binding signal intensity
1,B1,3.25

# Molecular target: SpHof1-3
# Assay: as above
# Method in brief: as §1
row,Binder,SPOT peptide array binding signal intensity
1,B1,475

# Molecular target: SpHse1
# Assay: as above
# Method in brief: as §1
row,Binder,SPOT peptide array binding signal intensity
1,B1,722

# Molecular target: SpLsb1
# Assay: as above
# Method in brief: as §1
row,Binder,SPOT peptide array binding signal intensity
1,B1,5

# Molecular target: SpLsb4
# Assay: as above
# Method in brief: as §1
row,Binder,SPOT peptide array binding signal intensity
1,B1,756

# Molecular target: SpMyo1
# Assay: as above
# Method in brief: as §1
row,Binder,SPOT peptide array binding signal intensity
1,B1,254

# Molecular target: SpNbp2
# Assay: as above
# Method in brief: as §1
row,Binder,SPOT peptide array binding signal intensity
1,B1,82.5

# Molecular target: SpPex13
# Assay: as above
# Method in brief: as §1
row,Binder,SPOT peptide array binding signal intensity
1,B1,5

# Molecular target: SpRvs167
# Assay: as above
# Method in brief: as §1
row,Binder,SPOT peptide array binding signal intensity
1,B1,7.17

# Molecular target: SpSla1-D1-D2
# Assay: as above
# Method in brief: as §1
row,Binder,SPOT peptide array binding signal intensity
1,B1,≤ 0

# Molecular target: SpSla1-D3
# Assay: as above
# Method in brief: as §1
row,Binder,SPOT peptide array binding signal intensity
1,B1,1
